Reference: PubChem BioAssay (NCI)
About 83,000 compounds went through this panel and 20% of them were active in at least one assay; those are over-represented in the sample as a whole.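 A percent growth of 40 corresponds to 60% growth inhibition; 0 means no net growth; -100 means all cells died. Active threshold: below 10.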 Values without a mark were called inactive. The source made the active and inactive calls.

Key:
Assay in all cases: NCI-60 one-dose screen, 48 h (100 = growth as untreated, 0 = no growth, -100 = all killed)
Settings in all cases: 10 µM
[1] = system: HT29 colon
[2] = system: SNB-75 CNS
[3] = system: SNB-19 CNS
[4] = system: U251 CNS
[5] = system: SK-MEL-5 melanoma
[6] = system: UACC-62 melanoma
[7] = system: LOX IMVI melanoma
[8] = system: SK-MEL-28 melanoma
[9] = system: SK-MEL-2 melanoma

Compound | growth [1] | growth [2] | growth [3] | growth [4] | growth [5] | growth [6] | growth [7] | growth [8] | growth [9]
COc1ccc(-c2nnc(-c3c(-c4ccccc4)nc4ncccn34)o2)cc1OC | 102% | 74.1% | 100% | 101% | 95.4% | 102% | 102% | 112% | 96.3%
COc1cc(-c2nn3c(/C=C4/C(=O)Nc5ccccc54)c(-c4ccc(C)cc4)nc3s2)cc(OC)c1OC | 25.7% | 18.3% | 87.8% | 65.2% | 12.2% | 58.5% | 44.1% | 29.1% | 65.9%
Cc1cc(C)c(NC(=O)c2sc3nc4c(cc3c2N)C(=O)CCC4)c(C)c1 | 0.48% (active) | 0% (active) | 40.2% | 21.1% | 11.3% | 23.2% | 50.6% | 56% | 36.1%
CCN(CC)CCOc1nc2ccc(OC)cc2c2c1-c1ccc(OC)cc1C2=O | -61.4% (active) | -1.45% (active) | 33.5% | -87.9% (active) | -36.1% (active) | 36% | -74.6% (active) | -12.6% (active) | 20.8%
COc1ccc(-c2nc3sc(-c4ccc(OC)cc4)c(-c4ccc(OC)cc4)n3c2/C=C/c2ccc(C(C)C)cc2)cc1 | 92.5% | 55.9% | 103% | 102% | 99.9% | 86.9% | 98.6% | 100% | 84.3%
c1ccc(C(NC2CC3CCC2C3)c2ccccc2)cc1 (stereo unspecified) | 85.8% | 93.5% | 99% | 91.9% | 99.7% | 87.2% | 95.3% | 110% | 89.6%
O=[N+]([O-])c1cccc(-c2ncc(-c3ccc(Cl)cc3Cl)[nH]2)c1 | -65.2% (active) | 90.6% | 96.7% | -100% (active) | 94.7% | 63.4% | -100% (active) | 92.8% | –
COc1ccc(/C=C2/CN(C(=O)c3ccccc3F)C/C(=C\c3ccc(OC)cc3)C2=O)cc1 | -82.5% (active) | 68.9% | 77% | 9.44% (active) | 48.6% | 56.5% | -54.5% (active) | 69.4% | 94.1%
